Measurements as given in PubChem BioAssay (EPA / NIEHS).
Active and inactive are the calls of the source. How the source made its calls: active means hit-call score of the fitted dose curve at least 0.9, where 1 is the maximum; inactive means score below 0.9.

Assay: ATG_NFI_CIS: Attagene CIS-FACTORIAL HepG2 Assay for human Nuclear Factor I (NFI) (AID 2282989)
Conditions: HepG2 cis-regulatory reporter, NFI response element transcription; actives raise or lower the signal
Procedure: ATG_CIS is a cell-based, multiplexed-readout assay that uses HepG2, a human liver cell line, with measurements taken at 24 hours after chemical dosing in a 24-well plate.ATG_NFI_CIS is one of 52 assay component(s) measured or calculated from the ATG_CIS assay. It is designed to make measurements of mRNA induction, a form of inducible reporter, as detected with fluorescence intensity signals by Reverse transcription polymerase chain reaction (RT-PCR) and Capillary electrophoresis technology.Data from the assay component ATG_NFI_CIS was analyzed into 1 assay endpoint. This assay endpoint, ATG_NFI_CIS, was analyzed with bidirectional fitting relative to DMSO as the negative control and baseline of activity. Using a type of inducible reporter, measures of mRNA for gain or loss-of-signal activity can be used to understand the reporter gene at the transcription factor-level as they relate to the gene NFIA. Furthermore, this assay endpoint can be referred to as a primary readout, because this assay has produced multiple assay endpoints where this one serves a reporter gene function. To generalize the intended target to other relatable targets, this assay endpoint is annotated to the dna binding intended target family, where the subfamily is nuclear factor I.
Human liver HepG2 cells are transiently transfected with multiple reporter transcription units (MRTUs) in 6-well plates using FuGene 6 reagent (Roche; 3 ml FuGene/1 mg DNA). The MRTU constructs are regulated by a cis-regulating element (promoter). […] A major difference between the CIS and TRANS system is that in CIS activities of endogenous TFs are measured, whereas the TRANS assay evaluates changes in activities of exogenous, chimeric NR-Gal4 proteins. […] At the end of 24 hour incubation, total RNA was isolated using TriZol reagent (Invitrogen). The isolated RNA is then reverse-transcribed using oligo(dT) primer and Mo-MLV reverse transcriptase (Invitrogen) with DNAse I (Ambion) treatment for 30 min. The one-tenth of the produced cDNA was amplified by PCR using Taq DNA polymerase (Invitrogen) and two reporter sequence-specific primers. The PCR products were fluorescently labeled by primer extension with 6-arboxyfluorescein (6-FAM) 5'-labeled reporter sequence-specific primer (2 min at 95 C, 20 s at 68 C and 10 min at 72 C) and these products were digested with 5U of HpaI (New England Biolabs) for 2h at 37 C. The fragments were purified using Qiaquick PCR columns (Qiagen), analyzed on an ABI 3130xL genetic analyzer (Applied Biosystems) with peak positions identified by using a set of X-rhodamine (ROX)-labeled MapMarker1000 molecular weight standards (BioVentures). The raw capillary electrophoresis data was processed using Attagraph software (Attagene).

| Structure (SMILES) | outcome | AC50 |
| --- | --- | --- |
| CCCCC(CC)COC(=O)c1ccccc1 (stereo not given) | inactive |  |
| CC1=Nc2ccc3ccccc3c2C1(C)C | inactive |  |
| CCC(CC)C(=O)O | inactive |  |
| NC(=O)OCC(COC(N)=O)c1ccccc1 | inactive |  |
| COC(=O)c1cc(Cl)ccc1[N+](=O)[O-] | inactive |  |
| CCCCCCCOC(=O)CCC | inactive |  |
| c1c[nH]cn1 | inactive |  |
| CCOC(F)(F)C(F)(F)C(F)(F)C(F)(F)F | inactive |  |
| O=C1CCCC1 | inactive |  |
| CC=CC(=O)N(CC)c1ccccc1C | inactive |  |
| CCOC(=O)CC(C(C)=O)C(C)=O | inactive |  |
| CCCCCCCC/C=C\CCCCCCCC(=O)O | inactive |  |
| c1ccc(CNCc2ccccc2)cc1 | inactive |  |
| CCCCCc1ccc(Cl)cc1 | inactive |  |
| CCC(C)(C)C1CCCCC1OC(C)=O (stereo not given) | inactive |  |
| O=P(O)(O)Oc1ccccc1 | inactive |  |
| C=CC(C)(CCC=C(C)C)OC(=O)C(C)C (stereo not given) | inactive |  |
| O=CC1CC1 | inactive |  |
| CCC(C)C=O (stereo not given) | inactive |  |
| CCCCCCCCCCCCCCCC(=O)OCC | inactive |  |

| Structure (SMILES) | outcome | AC50 |
| --- | --- | --- |
| CCCCC(CC)CCC(CC(C)C)OS(=O)(=O)O (stereo not given) | inactive |  |
| O=C(Oc1ccccc1)c1ccc2ccccc2c1O | inactive |  |
| CCCCC(CC)COCC1CO1 (stereo not given) | inactive |  |
| COC(=O)/C=C\C(=O)O | inactive |  |
| CC(=O)c1ccc2c(c1)CCCC2 | inactive |  |
| N[C@H]1C(O)O[C@H](CO)[C@H](O)[C@@H]1O (stereo not given in full) | inactive |  |
| Cc1cccc(N)n1 | inactive |  |
| C=C1[C@H]2CC[C@@H]3[C@H]2C(C)(C)CCC[C@]13C | inactive |  |
| COc1cc(NC(=O)CC(C)=O)c(OC)cc1Cl | inactive |  |
| CCCCCCCCC(=O)OCC | inactive |  |
| CC[C@H]1OC(=O)[C@H](C)[C@@H](O[C@H]2C[C@@](C)(OC)[C@@H](O)[C@H](C)O2)[C@H](C)[C@@H](O[C@@H]2O[C@H](C)C[C@H](N(C)C)[C@H]2O)[C@](C)(O)C[C@@H](C)C(=NOCOCCOC)[C@H](C)[C@@H](O)[C@]1(C)O | inactive |  |
| Nc1nc2ccccc2[nH]1 | inactive |  |
| [Cl][Nd]([Cl])[Cl] | inactive |  |
| O=c1cc(-c2ccccc2)oc2ccccc12 | inactive |  |
| C=C(C)c1cccc(C(C)(C)N=C=O)c1 | inactive |  |
| Nc1ccc(N)c(Cl)c1 |  | 46.6 µM (active) |
| COCc1c(C(C)C)nc(C(C)C)c(/C=C/[C@@H](O)C[C@@H](O)CC(=O)O)c1-c1ccc(F)cc1 | inactive |  |
| c1ccc(CCCc2ccncc2)cc1 | inactive |  |
| CC(=O)c1ccc[nH]1 | inactive |  |
| Cc1cccc(OCCOc2cccc(C)c2)c1 | inactive |  |
